The values below come from PubChem BioAssay AID1259422 (The Scripps Research Institute Molecular Screening Center, 2018).

The term inhibition denotes the relative decrease from the control value, in per cent.

Out of some 640,000 compounds screened, about 9,300 (1.5%) were called active. This is one part of a sample in which actives are shown more often than they occur. Cut-off read from the data, not from the text of the source: active = inhibition above about 32%; inactive = the rest.

A short description of this test: TEAD-YAP interaction inhibition, primary screen, TEAD-YAP interaction inhibitor project, luminescence, HEK-TIYL cells (AID 1259422).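 Note: 0% = median of test compound wells and 100% = reference inhibitor wells.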 Particulars: TEAD-Gal4/YAP UAS-luciferase luminescence, at 9.12 µM, stronger effect = higher value.
For the molecule `COc1ccc(C2C(C#N)=C(N)Oc3cc(C)n(Cc4ccco4)c(=O)c32)c(OC)c1` (configuration not stated), the inhibition was 6.86% (inactive).
For `O=C(CN1CCN(Cc2nc(-c3ccco3)cs2)CC1)NCc1ccc2c(c1)OCO2`, the inhibition was -0.64% (inactive).
`COc1ccccc1C(=O)Nc1nc(C)cs1`: the inhibition was 80.1% (active).
Next, `COC(=O)CSc1nnc2c3ccccc3n(CCc3ccccc3)c2n1`: -5.74% (inactive); `CCCCOc1ccc(NC(=O)C(C)Oc2ccc(OC)cc2)cc1` (configuration not stated): 7.98% (inactive).
With `CCCC(=O)Nc1nc2ccc(S(=O)(=O)N(C)C)cc2s1`, the inhibition is -15.2% (inactive).
Under `Cc1cccc(Oc2ccc(NC(=O)c3cc(-c4ccccc4)nc4ccc(C)cc34)cc2)c1` stands -0.69% (inactive).
Regarding `COC(=O)c1c(C)oc2c1cc(NS(=O)(=O)c1ccc(Cl)cc1)c1ccccc12`, the inhibition was 11.4% (inactive).
`Cn1c(=O)n(Cc2ccc(F)cc2)c(=O)c2c1nc1oc(C(C)(C)C)cn12`: the inhibition is -6.69% (inactive).
Turning to `CCCOc1ccc(/C(O)=C2/C(=O)C(=O)N(CCN(C)C)C2c2ccc(Cl)cc2)cc1C` (configuration not stated), the inhibition was 4.59% (inactive).
Turning to `COc1ccc(-n2c(C)cc(C(=O)COC(=O)COc3ccccc3C=O)c2C)cc1`, the inhibition was 5.99% (inactive).
For the molecule `CC(C)c1nnc(NC(=O)CCN2C(=O)C3C4C=CC(C4)C3C2=O)s1` (configuration not stated), the inhibition was -6.27% (inactive).
On to `COc1ccc(NC(=O)CN2CCN(C)CC2)c(OC)c1`, for which the inhibition was -0.51% (inactive).
For `Cc1ccc(Nc2nc(-c3ccccn3)cs2)cc1C`, the inhibition is 49.9% (active).
Turning to `CCOC(=O)N1CCN(C(=O)c2ccc3c(=O)n(Cc4ccccc4Cl)c(=S)[nH]c3c2)CC1`, the inhibition is -2.49% (inactive).
With `O=C(N/N=C/c1ccco1)c1cccc(F)c1`, the inhibition is -63.8% (inactive).
Consider `c1ccc(-n2ncc3c(Oc4cccc5cccnc45)ncnc32)cc1`, for which the inhibition was 42.7% (active).
In the case of `CS(=O)(=O)c1ccc2nc(NC(=O)CSc3ccccc3)sc2c1`, the inhibition is 7.95% (inactive).
Under `COc1ccc(C2CCN(C(=O)C3CCCO3)CC2)cc1` (configuration not stated) stands -7.42% (inactive); under `CCc1ccccc1NC(=O)Cc1ccc([N+](=O)[O-])cc1`, 2.99% (inactive).
Next, `COc1cccc(C(=O)Nc2nc(-c3ccc(C)c(C)c3)cs2)c1OC`: -6.84% (inactive); `CCOc1ccc(NC(=O)c2ccc(F)c(S(=O)(=O)NC3CCCCCC3)c2)cc1`: 43.4% (active); `CCOC(=O)C1=C(C)N(c2ccc(C)cc2)C(=O)/C1=C\c1ccc(OC)cc1`: -0.27% (inactive).
As to `FC(F)(F)c1cccc(CNc2nc(Nc3ccc(N4CCOCC4)cc3)nc3c2ncn3-c2ccsc2)c1`, the inhibition was -6.95% (inactive).
With `CC(=O)Oc1ccc2occ(C(=O)c3ccc(C)cc3)c2c1`, the inhibition was 41% (active).
As for `COc1cccc(/C=N/NC(=O)C(C)Nc2ccc(Br)cc2)c1O` (configuration not stated), the inhibition was 23.5% (inactive).
As to `CCN1/C(=C/c2ccc3cc(OC)ccc3[n+]2CC)Sc2c1ccc1c2CCCC1`, the inhibition is 87.9% (active).
Regarding `COCCNC(=O)c1cc2nc(-c3cccs3)cc(C(F)(F)F)n2n1`, the inhibition is 8.1% (inactive).
Regarding `O=C(C1CC=CCC1)N1CCn2cnnc2C1` (configuration not stated), the inhibition is 1.34% (inactive).
As for `CC(=O)c1ccc(OCc2cc(C(=O)NCc3cccc(-n4cccn4)c3)no2)cc1`, the inhibition is -59.7% (inactive).
For `Nc1nonc1-c1nc2ccccc2n1CC(=O)N/N=C\c1cccc(F)c1`, the inhibition is 10.8% (inactive).
With `c1ccc(-c2nc(-c3ccncc3)[nH]c2-c2ccccc2)cc1`, the inhibition is 6.95% (inactive).
In the case of `O=C(Nc1cccc2ncccc12)c1sc2ccccc2c1Cl`, the inhibition is -3.37% (inactive).
On to `COc1ccc(-n2nnnc2-c2nc3ccccc3s2)cc1`, for which the inhibition was 74.2% (active).
Consider `CN(CC(=O)Nc1ccccc1F)CC(=O)Nc1ccccc1Br`, for which the inhibition was -1.95% (inactive).
In the case of `Cc1ccc(C(NC(=O)Cc2ccccc2)c2ccc3cccnc3c2O)cc1` (configuration not stated), the inhibition is 82.5% (active).
For `COc1ccccc1C1C2=C(COC2=O)Nc2cc3c(cc21)OCO3` (configuration not stated), the inhibition is 54% (active).
For `Cn1c2ccccc2n2cc(-c3ccc([N+](=O)[O-])cc3)nc12`, the inhibition is -27.1% (inactive).
With `Cc1ccc(Cc2cnc(NC(=O)CCl)s2)cc1`, the inhibition is 24.8% (inactive).
Next, `CCOc1cc(C2Nc3ccccc3C(=O)N2c2ccc(OC)cc2)ccc1O` (configuration not stated): -26.9% (inactive).
`COc1ccc(-c2cccc(C(=O)Nc3ccc(Oc4ccccc4)cc3)n2)cn1`: the inhibition is -3.01% (inactive).
With `Cc1ccc(-c2c(NCCCc3ccccc3)c(=O)c2=O)cc1`, the inhibition was -2.15% (inactive).
Consider `Cc1ccc(S(=O)(=O)N(C(=O)NC(=O)Nc2ccccc2Cl)c2ccc(Cl)cc2)cc1`, for which the inhibition was -3.29% (inactive).
Regarding `O=C(CN1CCOCC1)NCC1(c2ccccc2)CCCC1`, the inhibition was 4.7% (inactive).
As for `O=C(CSc1nnc2ncccn12)N1CCCc2ccccc21`, the inhibition was -3.81% (inactive).
Take `O=S(=O)(c1ccc(Cl)c(C(F)(F)F)c1)N1CCNCC1`: the inhibition is 3.58% (inactive).
For the molecule `CCc1nnc2n1N(C(C)=O)C(c1ccc3c(c1)CCCC3)=C(C(C)=O)S2`, the inhibition was 10.8% (inactive).
Next, `O=C(CCl)Nc1c(C(=O)C2CC2)oc2ccccc12`: -1.47% (inactive); `C/C(=N\NC(=O)c1ccc(CSc2nc(C)cc(C)n2)cc1)c1ccccc1O`: 10.2% (inactive); `CCN(Cc1ccccc1)S(=O)(=O)c1ccc(F)c(C(=O)Nc2ccc(C)cc2)c1`: -16.5% (inactive).
On to `CCOC(=O)C(CC)Sc1nnc2c(n1)[nH]c1ccc(F)cc12` (configuration not stated), for which the inhibition was -2.45% (inactive).
Take `Cc1cccc(C)c1-n1c(N)c(C(=O)Nc2cccc(Cl)c2)sc1=S`: the inhibition is -13.7% (inactive).
Under `O=C(NCc1ccc(F)cc1)c1nc2c(nnn2Cc2ccc3c(c2)OCO3)c(=O)[nH]1` stands -15.6% (inactive); under `CCC(C)c1ccc(OCC(=O)NCc2ccco2)cc1` (configuration not stated), -13.8% (inactive); under `COc1ccc(OC)c(C(=O)COc2ccc(Br)cc2C#N)c1`, 52.8% (active).
As for `Cc1ccc(S(=O)(=O)NC(C)Cc2cccs2)cc1` (configuration not stated), the inhibition was 5.37% (inactive).
For `CCOc1cccc2sc(N3CCOCC3)nc12`, the inhibition was -1.73% (inactive).
With `COc1ccc(Cl)cc1NC(=O)CC1C(=O)NCCN1C(=S)Nc1ccccc1` (configuration not stated), the inhibition was 2.46% (inactive).
For the molecule `CCOc1ccc2cc(C#N)c(SCC(=O)NCc3ccc(OC)cc3)nc2c1`, the inhibition is 3.49% (inactive).
Next, `O=C(NC1CCN(Cc2ccccc2)CC1)c1ccc(-c2ccccc2)s1`: -22.3% (inactive).
Next, `O=C(Cc1ccccc1)NC(c1ccc(Cl)cc1)c1ccc2cccnc2c1O` (configuration not stated): 82.5% (active); `COc1ccc(C(=O)O)cc1NC(=S)NC(=O)c1ccccc1`: -6.39% (inactive); `O=C(Cn1cc([N+](=O)[O-])cn1)Nc1ccc(-c2noc(-c3ccccc3F)n2)cc1`: -22% (inactive).
With `CCOC(=O)c1sc(NC(=O)c2cccc(Cl)c2)c(C(=O)OCC)c1C`, the inhibition is -1.99% (inactive).
Next, `Cc1ccccc1-n1c(SCC(=O)c2c[nH]c3ccccc23)nnc1-c1cccnc1`: 48.9% (active); `COc1ccc(S(=O)(=O)/N=C2/C=C(Nc3ccc(O)cc3)C(=O)c3ccccc32)cc1`: 99.3% (active); `Cc1cc(NCCCn2ccnc2)n2nc(C)c(-c3cccs3)c2n1`: -74.5% (inactive).
As to `Cc1c(Cl)cccc1NC(=O)c1cnn2c(C(F)(F)F)cc(-c3ccco3)nc12`, the inhibition was 0.28% (inactive).
For the molecule `Cc1cc(OCc2nc(SCC(=O)N(C)C)n[nH]2)ccc1Cl`, the inhibition is -1.92% (inactive).
As to `Oc1ccc(/C=N/Nc2nn[nH]n2)c(O)c1`, the inhibition is -11.8% (inactive).
In the case of `COc1ccc(C)cc1NC(=O)CN1C(=O)C(C)N(c2ccc(C)cc2)C1=O` (configuration not stated), the inhibition is 8.14% (inactive).
For the molecule `COc1ccc(-c2nc(C)cc(NCc3ccccc3)n2)cc1`, the inhibition was -42.8% (inactive).
Turning to `Cc1c(C(=O)N/N=C/c2cccc([N+](=O)[O-])c2)nnn1-c1nonc1N`, the inhibition is -6.33% (inactive).
Under `COc1cc(Br)cc(/C=N\NC(=O)c2ccc(C)nc2)c1O` stands 35.4% (active); under `CC(C)n1cnc2c(NCCc3ccc(O)cc3)nc(Nc3cnccn3)nc21`, 36.5% (active); under `Cc1cc(NC(=O)Cc2nn(C)c(=O)c3ccccc23)ccc1Br`, 4.56% (inactive).
Under `O=C(NCCO)c1cccc(-c2cnn3c(N4CCCCC4CCO)ccnc23)c1` (configuration not stated) stands -6.65% (inactive); under `N#C/C(=C/c1ccccc1F)C(=O)NCCc1c[nH]c2ccccc12`, 12.4% (inactive).
With `Cc1nc2ccc(C(=O)OCC(=O)c3ccc([N+](=O)[O-])cc3)cc2nc1C`, the inhibition is 3.04% (inactive).
For the molecule `N#Cc1ccc(C(=O)OCC(=O)Nc2ccc3c(c2)C(=O)c2ccccc2C3=O)cc1`, the inhibition was -21.3% (inactive).
With `COc1cc(C(=O)Nc2ccc(C(C)=O)cc2)c2ccccc2n1`, the inhibition is 47.1% (active).
With `Brc1ccc2ncnc(NCc3cccnc3)c2c1`, the inhibition is 34.6% (active).
Under `COc1ccc(-c2cc(C(=O)NC3CCCC(C)C3C)c3ccccc3n2)cc1` (configuration not stated) stands 1.88% (inactive); under `COc1ccc(C)c(Cn2c(-c3nonc3N)nc3ccccc32)c1`, 53.5% (active); under `Clc1ccccc1Nc1nc(N2CCOCC2)c2ccccc2n1`, 0.09% (inactive).
Under `Cc1c(-n2c(-c3ccco3)nc3ccccc3c2=O)c(=O)n(-c2ccccc2)n1C` stands -10.7% (inactive); under `COc1ccc(-c2ccc(C(=O)NC3CC3)s2)cn1`, 40.7% (active).
On to `COc1ccc(CNc2nc(Nc3ccc(OC)cc3)nc3cc(OC)c(OC)cc23)cc1`, for which the inhibition was 1.6% (inactive).
As for `Nc1c(C(=O)c2ccc(Cl)cc2)sc2nc3c(cc12)CCCCCC3`, the inhibition was -9.12% (inactive).
Take `O=C(Nc1ccc(Oc2ccccc2)cc1)c1ccc2c(=O)n(CCc3ccccc3)c(=S)[nH]c2c1`: the inhibition is 4.57% (inactive).
Next, `COC(=O)C1=C(C)N(C)C(=O)/C1=C\c1cc(C)n(-c2ccc(Br)cc2)c1C`: -6.34% (inactive).
Take `COc1ccc2c(c1)CC(C(=O)Nc1nc3ccc(-c4cn[nH]c4C)cc3s1)CO2` (configuration not stated): the inhibition was 53.5% (active).
As to `CN(C)CCNc1ccnc2c(-c3cccc(O)c3)cnn12`, the inhibition was 2.13% (inactive).
`CCCCSc1nnc(NC(=O)C2CC2)s1`: the inhibition was -17.5% (inactive).
Regarding `COc1cc(Nc2nc(Nc3cccc(N(C)C)c3)nc3nc[nH]c23)cc(OC)c1OC`, the inhibition was 46% (active).
On to `Cc1nn(CC(=O)NCc2ccccn2)c(=O)c2ccccc12`, for which the inhibition was -1.32% (inactive).
`CCn1c(=O)cc(SCC(=O)Nc2nc(C)cs2)c2ccccc21`: the inhibition was -2.9% (inactive).
